Data taken from PubChem BioAssay.
Values joined by “and” are separate entries in the source; they are usually repeats but may differ in a detail not shown here. Equal values may be shown once. Active and inactive are the calls of the source.

What was measured:
[1] = optical density shifts of acrAB sulA E. coli – strain DRC41, OD650, 48 h, E. coli filamentation inducer project, primary screen (AID 1152); conditions: higher = more signal, called active from +8 up or from −8 down;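 also: E. coli MC1000 strain DRC41 lacking acrAB efflux pump and sulA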
[2] = probe aLefty1 binding on compound microarray – biochemical, small-molecule microarray, 635/667 nm fluorescence, primary screen (AID 1153); conditions: higher = more signal;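 also: score merges spot fluorescence with signal-to-noise ratio from the scanned slide images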
[3] = plasmodial surface anion channel blockers, osmotic lysis – cell-based, P. falciparum Indochina, OD700, 1 h, primary screen (AID 1154); conditions: P. falciparum Indochina infected RBC osmotic lysis, higher = more signal, called active from +8 up or from −8 down
[4] = plasmodial surface anion channel blockers, osmotic lysis – cell-based, P. falciparum Indochina, OD700, 2 h, primary screen (AID 1155);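 also: lysis reports solute entry through the parasite surface anion channel PSAC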; conditions: P. falciparum Indochina infected erythrocytes, higher = more signal, called active from +8 up or from −8 down
[5] = changes in parasitized red cell lysis, either direction – P. falciparum Indochina, OD700, 3 h, PSAC antagonist project, primary screen (AID 1156); conditions: P. falciparum-infected erythrocytes, osmotic lysis, higher = more signal, called active from +8 up or from −8 down
[6] = plasmodial surface anion channel blockers, osmotic lysis – cell-based, P. falciparum Indochina, OD700, 18 h, primary screen (AID 1157); conditions: P. falciparum Indochina infected erythrocytes, osmotic lysis OD700, 18 h; higher = more signal, called active from +8 up or from −8 down
[7] = S6 kinase pathway phospho-S6 level changes – cell-based, A549, cytoblot, luminescence, serum-stimulated, primary screen (AID 1158); conditions: 5 h, higher = more signal;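 also: serum-stimulated A549 lung adenocarcinoma cells; signal is phosphorylated S6 detected by cytoblot immunostaining with HRP secondary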
[8] = biological target: NADPH oxidase 2 (Homo sapiens) (UniProt P04839); experiment: compounds shifting NOX2 Amplex Red fluorescence – cell-based, HEK293-NOX2, PMA-stimulated, NOX inhibitor project, primary screen (AID 1159); conditions: 45 min, higher = more signal, called active from +8 up or from −8 down; also: test concentration not given here
NADPH oxidase 2 (Homo sapiens), sequence (P04839 whole entry, looked up): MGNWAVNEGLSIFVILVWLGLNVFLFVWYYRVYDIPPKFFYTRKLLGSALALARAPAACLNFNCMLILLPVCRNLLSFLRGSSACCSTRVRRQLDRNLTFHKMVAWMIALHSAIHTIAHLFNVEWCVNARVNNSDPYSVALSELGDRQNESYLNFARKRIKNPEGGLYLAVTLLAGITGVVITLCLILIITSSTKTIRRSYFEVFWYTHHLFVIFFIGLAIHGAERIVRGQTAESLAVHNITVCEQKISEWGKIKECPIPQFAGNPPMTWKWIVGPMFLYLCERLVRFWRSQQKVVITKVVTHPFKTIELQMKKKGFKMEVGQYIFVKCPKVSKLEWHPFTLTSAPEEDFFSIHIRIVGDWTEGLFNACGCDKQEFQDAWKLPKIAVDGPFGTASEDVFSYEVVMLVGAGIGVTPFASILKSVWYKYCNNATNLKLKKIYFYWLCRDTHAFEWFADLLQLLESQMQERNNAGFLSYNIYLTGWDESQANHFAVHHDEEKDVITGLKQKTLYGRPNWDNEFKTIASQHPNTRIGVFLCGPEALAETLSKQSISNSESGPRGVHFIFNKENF

[9] = biological target: NADPH oxidase 4 (Homo sapiens) (UniProt Q9NPH5); experiment: compounds shifting NOX4 Amplex Red fluorescence – cell-based, HEK293-NOX4, tetracycline-induced, NOX inhibitor project, primary screen (AID 1160); conditions: HEK293-NOX4, Amplex Red H2O2 fluorescence, 45 min; higher = more signal, called active from +8 up or from −8 down
NADPH oxidase 4 (Homo sapiens), sequence (Q9NPH5 whole entry, looked up): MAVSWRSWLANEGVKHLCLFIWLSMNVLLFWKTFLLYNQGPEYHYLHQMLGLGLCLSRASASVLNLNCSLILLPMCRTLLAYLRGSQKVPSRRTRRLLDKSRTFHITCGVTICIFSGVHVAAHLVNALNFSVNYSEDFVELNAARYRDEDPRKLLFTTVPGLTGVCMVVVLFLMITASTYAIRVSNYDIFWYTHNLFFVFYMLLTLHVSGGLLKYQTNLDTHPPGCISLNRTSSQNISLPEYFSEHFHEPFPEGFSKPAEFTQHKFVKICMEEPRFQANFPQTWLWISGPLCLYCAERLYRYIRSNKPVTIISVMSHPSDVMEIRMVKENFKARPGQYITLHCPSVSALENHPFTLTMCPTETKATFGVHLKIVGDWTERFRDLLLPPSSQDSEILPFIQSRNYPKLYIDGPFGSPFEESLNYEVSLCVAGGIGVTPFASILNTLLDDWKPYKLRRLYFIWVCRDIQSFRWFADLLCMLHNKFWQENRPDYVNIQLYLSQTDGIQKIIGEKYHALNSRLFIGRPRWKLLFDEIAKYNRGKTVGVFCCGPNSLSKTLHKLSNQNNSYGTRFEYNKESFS

[10] = biological target: NADPH oxidase 5 (Homo sapiens) (UniProt Q96PH1); experiment: compounds shifting NOX5 Amplex Red fluorescence – cell-based, HEK293-NOX5, NOX inhibitor project, primary screen (AID 1161); conditions: HEK293-NOX5, ionomycin, 45 min, higher = more signal
NADPH oxidase 5 (Homo sapiens), sequence (Q96PH1 whole entry, looked up): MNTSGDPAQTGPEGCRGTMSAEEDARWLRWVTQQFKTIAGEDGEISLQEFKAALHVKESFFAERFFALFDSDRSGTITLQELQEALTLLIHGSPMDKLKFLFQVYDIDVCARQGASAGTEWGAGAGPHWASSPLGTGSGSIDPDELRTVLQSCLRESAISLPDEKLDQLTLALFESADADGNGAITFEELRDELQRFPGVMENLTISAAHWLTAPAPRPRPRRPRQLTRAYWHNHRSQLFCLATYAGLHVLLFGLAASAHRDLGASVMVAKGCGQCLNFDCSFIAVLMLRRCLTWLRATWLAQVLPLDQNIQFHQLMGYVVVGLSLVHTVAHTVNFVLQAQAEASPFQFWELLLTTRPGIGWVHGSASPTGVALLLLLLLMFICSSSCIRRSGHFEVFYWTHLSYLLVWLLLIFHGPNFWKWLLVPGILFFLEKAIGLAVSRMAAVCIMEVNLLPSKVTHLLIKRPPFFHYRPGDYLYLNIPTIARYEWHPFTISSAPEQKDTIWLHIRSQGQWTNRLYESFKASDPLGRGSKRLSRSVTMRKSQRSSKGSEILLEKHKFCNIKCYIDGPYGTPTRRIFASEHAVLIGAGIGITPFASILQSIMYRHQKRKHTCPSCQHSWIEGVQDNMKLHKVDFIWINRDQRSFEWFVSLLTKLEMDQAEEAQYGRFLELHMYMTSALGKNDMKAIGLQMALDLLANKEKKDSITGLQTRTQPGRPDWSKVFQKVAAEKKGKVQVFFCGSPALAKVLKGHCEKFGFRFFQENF

[11] = compound effects on lung adenocarcinoma cell viability – A549, calcein-AM fluorescence, 48 h, basal, profiling panel (AID 1162); conditions: higher = more signal; also: test concentration not given here
[12] = compound effects on differentiated 3T3-L1 adipocyte viability – cell-based, 3T3-L1 adipocytes, calcein-AM fluorescence, 48 h, basal, profiling panel (AID 1163); conditions: 3T3-L1 adipocytes viability, higher = more signal; also: test concentration not given here
[13] = compound effects on hepatocellular carcinoma cell viability – HepG2, calcein-AM fluorescence, 48 h, basal, profiling panel (AID 1164); conditions: higher = more signal; also: test concentration not given here
[14] = compound effects on multiple myeloma cell viability – MM1S, calcein-AM fluorescence, 48 h, basal, profiling panel (AID 1165); conditions: higher = more signal; also: test concentration not given here
[15] = calcein-AM signal in unstimulated myeloma cells – cell-based, calcein-AM fluorescence, 48 h, PK04 Diversity Set, profiling panel (AID 1166); conditions: RPMI8226 myeloma viability, higher = more signal;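 also: cells grown under basal conditions without added stimulus; test concentration not given here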
[16] = JC-1 mitochondrial signal, unstimulated HepG2 cells – cell-based, JC-1 fluorescence, 24 h, 100 nL compound, profiling panel (AID 1167); conditions: HepG2 mitochondrial potential, higher = more signal; also: test concentration not given here
[17] = JC-1 mitochondrial signal, unstimulated adipocytes – cell-based, JC-1 fluorescence, 3T3-L1 adipocytes, 24 h, 100 nL compound, profiling panel (AID 1168); conditions: JC-1 mitochondrial fluorescence, higher = more signal, called active from +8 up or from −8 down; also: test concentration not given here
[18] = JC-1 mitochondrial signal, unstimulated myeloma cells – cell-based, JC-1 fluorescence, RPMI8226, 24 h, 100 nL compound, profiling panel (AID 1169); conditions: JC-1 mitochondrial potential fluorescence, higher = more signal; also: test concentration not given here
[19] = JC-1 mitochondrial signal, unstimulated MM1S myeloma – cell-based, JC-1 fluorescence, 24 h, 100 nL compound, profiling panel (AID 1170); conditions: MM1S mitochondrial potential, higher = more signal; also: test concentration not given here
[20] = resazurin metabolic signal in A549 cells – cell-based, resazurin fluorescence, 24 h, PK04 Diversity Set, profiling panel (AID 1171); conditions: A549 viability, higher = more signal, called active from +8 up or from −8 down; also: test concentration not given here

Row | Structure (SMILES) | z-score [1] | composite z-score [2] | z-score [3] | z-score [4] | z-score [5] | z-score [6] | z-score [7] | z-score [8] | z-score [9] | z-score [10] | z-score [11] | z-score [12] | z-score [13] | z-score [14] | z-score [15] | z-score [16] | z-score [17] | z-score [18] | z-score [19] | z-score [20]
1 | CC(C)=CCCC(C)=CCON=C1C[C@@H](O)[C@@H](O)[C@@H]2[C@@H]3C(=O)N([C@@H](C)c4ccccc4)C(=O)[C@@H]3CC[C@H]12 | -0.125 (inactive) | -0.0603 | 11.1 (active) | 0.362 (inactive) | 1.3 (inactive) | -0.944 (inactive) | 1.27 | -1.06 (inactive) | -0.306 (inactive) | -4.23 | 0.0319 | 0.2 | 0.446 | -2.88 | -0.0017 | 0.374 | 1.08 (inactive) | 0.0351 | -1.78 | -1.38 (inactive)
2 | C[N+](C)(C)CCCCCCNC(=O)[C@H]1C[C@H]2C(=O)N[C@@H](CCCC[N+](C)(C)C)C(=O)N2[C@H]1c1cccc(OCCO)c1 | 1.06 (inactive) and -0.391 (inactive) | 0.212 and 1.06 | 3.2 (inactive) and 3.03 (inactive) | 1.03 (inactive) and 1.07 (inactive) | 0.0478 (inactive) and -2.4 (inactive) | 0.448 (inactive) and 0.301 (inactive) | -0.0981 and -0.617 | -0.142 (inactive) and -0.0849 (inactive) | 0.566 (inactive) and 0.746 (inactive) | 0.749 and 0.86 | 0.47 and -0.453 | -0.32 and -0.34 | 0.427 and -0.245 | 0.0606 and -0.353 | 0.366 and 0.635 | -0.112 and -1.53 | 0.418 (inactive) and 0.566 (inactive) | -0.192 and 0.231 | -0.644 and -0.272 | -0.154 (inactive) and -0.311 (inactive)
3 | CCC[C@@H]1C[C@@]1(CCC)[C@@H](NC(=O)c1ccc(-c2ccccc2)cc1)c1cccc(Cl)c1 | -2.52 (inactive) and -0.473 (inactive) | 2.19 and 0.345 | 2.33 (inactive) and 6.65 (inactive) | 0.011 (inactive) and 0.853 (inactive) | 0.364 (inactive) and 0.0717 (inactive) | 0.446 (inactive) and 0.691 (inactive) | -0.366 and -0.0422 | -1.8 (inactive) and -1.74 (inactive) | -2.39 (inactive) and -5.23 (inactive) | -1.31 and -1.93 | -2.26 and 0.247 | -0.882 and -0.867 | -2.12 and 1.52 | -2.16 and -0.143 | -2.94 and -1.06 | -0.93 and 2.74 | -0.723 (inactive) and 0.883 (inactive) | -0.256 and 0.137 | -0.647 and -1.16 | 2.06 (inactive) and 0.608 (inactive)
4 | CO[C@@H]1C=CCC(=O)N2CCC[C@H]2C(=O)OC[C@H](C)C(=O)OC[C@H]1C | 0.813 (inactive) | -0.0536 | -0.393 (inactive) | -0.25 (inactive) | -0.355 (inactive) | 0.0084 (inactive) | 0.0533 | -0.773 (inactive) | 0.208 (inactive) | 0.221 | 0.616 | 0.345 | 1.33 | 0.383 | -0.87 | 0.872 | 0.673 (inactive) | -0.0289 | 0.331 | 0.87 (inactive)
5 | COC(=O)C1=C(C)N(Cc2ccccc2)[C@]23O[C@](C(=O)OC)(C(=O)N2[C@@H]1c1ccccc1)[C@H]1C(=O)N(C)C(=O)[C@H]13 | 0.903 (inactive) and 0.564 (inactive) | -0.0418 and 0.223 | 1.35 (inactive) and -0.228 (inactive) | 0.719 (inactive) and -1.26 (inactive) | 0.501 (inactive) and -0.562 (inactive) | 0.248 (inactive) and -1.16 (inactive) | 0.486 and 0.567 | -0.56 (inactive) and -0.171 (inactive) | -0.329 (inactive) and 0.811 (inactive) | 1.57 and 0.888 | 0.395 and 1.67 | 1.1 and 0.612 | 0.0623 and -0.164 | 0.639 and 0.0646 | -1.44 and 1.16 | 0.873 and 0.158 | 0.107 (inactive) and 1.13 (inactive) | -0.536 and 0.12 | 0.551 and -0.416 | -0.81 (inactive) and 0.0401 (inactive)
6 | C=CCN(CCCCC)C(=O)C1N(CCOCCO)C(=O)C2C(C(=O)O)C3C=CC21O3 (stereo not given) | -0.657 (inactive) and -0.678 (inactive) | -0.0518 and -0.0061 | -0.326 (inactive) and 0.243 (inactive) | -0.438 (inactive) and -0.392 (inactive) | -0.661 (inactive) and -0.448 (inactive) | 0.0613 (inactive) and -0.159 (inactive) | -0.192 and 0.359 | 0.347 (inactive) and 0.481 (inactive) | -1.7 (inactive) and -1.87 (inactive) | 0.569 and 0.0493 | -0.178 and -0.126 | 0.21 and -0.603 | -0.499 and -0.87 | 0.226 and 1.03 | -0.361 and 0.133 | -0.562 and -0.928 | -0.279 (inactive) and -0.227 (inactive) | 0.252 and 0.715 | 0.377 and 0.103 | -0.529 (inactive) and -1.03 (inactive)
7 | CC(CO)N1C(=O)[C@@H]2C3C(=O)OCCC=C[C@H]3OC23C=CCN(c2ccc(Cl)cc2)C(=O)[C@@H]13 (stereo not given in full) | -0.0529 (inactive) and -0.655 (inactive) | -0.142 and 0.422 | 0.725 (inactive) and 3.92 (inactive) | 1.02 (inactive) and 0.352 (inactive) | 0.741 (inactive) and 0.968 (inactive) | 0.817 (inactive) and 0.0372 (inactive) | -0.7 and -0.574 | 1.59 (inactive) and 1.47 (inactive) | 1.03 (inactive) and 1.11 (inactive) | 2.46 and 2.5 | 0.112 and -0.123 | 0.194 and 0.458 | 0.47 and 1.07 | -0.725 and -0.182 | 0.622 and -0.222 | 0.242 and 0.0111 | 0.518 (inactive) and -0.689 (inactive) | 0.0601 and -0.811 | 0.936 and -0.274 | 0.189 (inactive) and 0.557 (inactive)
